This test has as its system HepG2. Description: GSK_TCMDC: Percent inhibition of human HepG2 cell line. Test compounds present at 10uM. Type of test: functional.
The term Inhibition denotes the percentage by which the read-out fell short of the control. The low end stands for a weak effect, the high end for a strong effect. Consider `COc1ccc(NC(=O)Nc2cc(C)nc3cccnc23)cc1Cn1ccnc1`, for which the Inhibition is 12%.

The compound `Cc1ccnc(NC(c2cccc(Cl)c2Cl)c2ccc3cccnc3c2O)c1` (stereo not given) returned an Inhibition of 46%.

`Cl.NC1CCN(Cc2cccc(-c3ccc(-c4nc5cc(C(F)(F)F)ccc5[nH]4)cc3)c2)C1` (stereo not given) displayed an Inhibition of 21%.

`O=C(Nc1cccc(C(F)(F)F)c1)c1ccc(S(=O)(=O)NCC2CCCN(CC3CCCCC3)C2)cc1.O=C(O)C(F)(F)F` (stereo not given) gave an Inhibition of 26%.

Take `Cl.N#Cc1ccc2c(c1)CCN(CCC1CCC(NC(=O)c3ccc(-c4ccccn4)s3)CC1)CC2` (stereo not given): the Inhibition came out at 16%.

In turn, `COc1cc(NC2=NS(=O)(=O)c3cc(Cl)ccc3N2C)cc(OC)c1OC.O=C(O)C(F)(F)F` registered an Inhibition of 0%.

`FC(F)(F)c1cccc(CNCC2CCN(Cc3ccc4c(c3)OCO4)CC2)c1.O=C(O)C(F)(F)F`: the Inhibition is reported as 21%.

Compound `CCOc1ccccc1C1CCN(CCCCNC(=O)c2ccc(NC(=O)c3ccc(Cl)cc3)cc2)CC1` showed an Inhibition of 13%.

Compound `COc1cc2nccc(Nc3ccc(OCc4ccccc4)cc3)c2cc1OC` returned an Inhibition of 35%.

In turn, `OC(CNCc1ccccc1OCc1ccccc1)c1cc(Br)cs1` (stereo not given) had an Inhibition of 16%.

`COc1ccc(CNC2CCN(C)CC2)cc1-c1ccc(S(=O)(=O)NCCN2CCCC2)s1.O=C(O)C(F)(F)F` displayed an Inhibition of 2%.

For `O=C(NCCCCN1CCN(c2ccc3c(c2)CCC3)CC1)c1ccc(NC(=O)c2ccc(Cl)cc2)cc1`, the Inhibition is recorded as 38%.

The compound `O=C(Cc1ccc[n+]([O-])c1)Nc1ccc(-c2cccc(-c3nc4cc(C(F)(F)F)ccc4[nH]3)c2)cc1` displayed an Inhibition of 16%.

The compound `Cc1ccc(/C=C/C(=O)NC2CCC(N3CCC(c4ccccc4C)CC3)CC2)cc1C` (stereo not given) showed an Inhibition of 12%.

Turning to `CN(C)CC(O)COc1ccc(Nc2ncc([N+](=O)[O-])c(Nc3ccccc3O)n2)cc1.O=C(O)C(F)(F)F` (stereo not given), the Inhibition worked out at 47%.

Consider `Cc1[nH]c(C)c([N+](=O)[O-])c(=O)c1-c1ccc(Oc2ccccc2)cc1`, for which the Inhibition amounted to 11%.

The compound `CCCC(C)Nc1nc(C)cc(N[C@@H](Cc2ccccc2)C(=O)NCCc2ccccc2)n1.O=C(O)C(F)(F)F` (stereo not given in full) returned an Inhibition of 11%.

With `Cc1cccc2nc(-c3ccc(-c4ccc(NC(=O)Nc5ccsc5)cc4)s3)[nH]c12`, the Inhibition worked out at 74%.

Compound `CS(=O)(=O)Cc1ccc(Nc2nccc(-c3c(-c4cccc(NC(=O)C5CCCCC5)c4)nn4ncccc34)n2)cc1` returned an Inhibition of 31%.

Compound `CN1CCN(CCCN(Cc2cccc(-c3cccc(CNC4CCCC4)c3)c2)C(=O)CCC2CCCC2)CC1.O=C(O)C(F)(F)F` yielded an Inhibition of 35%.

Consider `CC1(C)N=C(N)N=C(N)N1c1ccc([N+](=O)[O-])cc1.Cl`, for which the Inhibition amounted to 3%.

Regarding `CCNc1cc(C(=O)N[C@@H](Cc2ccccc2)[C@H](O)CNC2CCCCC2)cc(N2CCCCS2(=O)=O)c1`, the Inhibition was 11%.

As to `FC(F)(F)CNc1nc(Nc2ccc3ncccc3c2)nc2[nH]ccc12.O=C(O)C(F)(F)F`, the Inhibition came to 37%.

In turn, `Cc1cc(O)c(CN(C)Cc2ccc3c(c2)OCO3)cc1C(C)C` displayed an Inhibition of 9%.

`COc1ccc(NC(=O)[C@H](Cc2ccccc2)Nc2cc(C)nc(NCCc3ccccc3)n2)cc1.O=C(O)C(F)(F)F` registered an Inhibition of 6%.

Consider `Cc1c(C(=O)N2CCCC(C(F)(F)F)C2)sc2cccc(F)c12` (stereo not given), for which the Inhibition is reported as 0%.

`O=C(O)C(F)(F)F.c1cc(-c2ccc(CNC3CC3)cc2)cc(-c2nc3ccccc3[nH]2)c1` showed an Inhibition of 17%.

Consider `Cc1cccc2nc(-c3cccc(-c4cccc(CNCCCN5CCCC5=O)c4)c3)[nH]c12.O=C(O)C(F)(F)F`, for which the Inhibition was 9%.

With `COc1cc2c(cc1OC)CC(NCCCCCCNCCc1ccc(Cl)cc1)CC2.Cl` (stereo not given), the Inhibition is on record as 50%.

For the compound `Cc1ncccc1-c1cccc2c(NC(=O)Nc3ccc4nccc(N5CCN(C)CC5)c4c3)cccc12.Cl`, the Inhibition is 19%.

For the compound `CC(=O)c1cccc2cc(C(=O)NC3CCC(CCN4CCc5ccc(C#N)cc5C4)CC3)[nH]c12.Cl` (stereo not given), the Inhibition came to 12%.

In turn, `COc1ccc2nccc([C@@H](O)CN3CCC(NCc4nc5c([N+](=O)[O-])cccc5[nH]4)CC3)c2c1.O=C(O)C(=O)O` yielded an Inhibition of 13%.

As for `COc1ccc(NC(=O)c2ccc(-c3cc(NC(=O)c4ccnc(N5CCCC5)c4)ccc3C)s2)cc1N1CCN(C)CC1.O=C(O)C(F)(F)F`, the Inhibition is on record as 15%.

On to `Cc1nc(N)nc(N)c1-c1ccc(Cl)c(Cl)c1` [METOPRINE], for which the Inhibition stood at 66%.

On to `CN1CCN(CCCN(C(=O)Nc2cc(C(F)(F)F)cc(C(F)(F)F)c2)c2ccccc2Cc2ccccc2)CC1`, for which the Inhibition stood at 35%.

Values taken from ChEMBL document CHEMBL1157539, “Thousands of chemical starting points for antimalarial lead identification” (Nature, 2010).
